Hit rate of the full screen: of about 310,000 compounds, about 14,000 (4.5%) showed an effect of 50% or more. Effects have a minus sign here. The list comes from a sample in which strong results are over-represented; it also holds similar structures and randomly drawn compounds.
biological target: human ether-à-go-go-related gene (hERG) potassium channel (human, UniProt Q12809); experiment: primary screen, population patch clamp on CHO cells stably expressing hERG; higher = less effect of the substance
Sequence (Q12809 whole entry, looked up): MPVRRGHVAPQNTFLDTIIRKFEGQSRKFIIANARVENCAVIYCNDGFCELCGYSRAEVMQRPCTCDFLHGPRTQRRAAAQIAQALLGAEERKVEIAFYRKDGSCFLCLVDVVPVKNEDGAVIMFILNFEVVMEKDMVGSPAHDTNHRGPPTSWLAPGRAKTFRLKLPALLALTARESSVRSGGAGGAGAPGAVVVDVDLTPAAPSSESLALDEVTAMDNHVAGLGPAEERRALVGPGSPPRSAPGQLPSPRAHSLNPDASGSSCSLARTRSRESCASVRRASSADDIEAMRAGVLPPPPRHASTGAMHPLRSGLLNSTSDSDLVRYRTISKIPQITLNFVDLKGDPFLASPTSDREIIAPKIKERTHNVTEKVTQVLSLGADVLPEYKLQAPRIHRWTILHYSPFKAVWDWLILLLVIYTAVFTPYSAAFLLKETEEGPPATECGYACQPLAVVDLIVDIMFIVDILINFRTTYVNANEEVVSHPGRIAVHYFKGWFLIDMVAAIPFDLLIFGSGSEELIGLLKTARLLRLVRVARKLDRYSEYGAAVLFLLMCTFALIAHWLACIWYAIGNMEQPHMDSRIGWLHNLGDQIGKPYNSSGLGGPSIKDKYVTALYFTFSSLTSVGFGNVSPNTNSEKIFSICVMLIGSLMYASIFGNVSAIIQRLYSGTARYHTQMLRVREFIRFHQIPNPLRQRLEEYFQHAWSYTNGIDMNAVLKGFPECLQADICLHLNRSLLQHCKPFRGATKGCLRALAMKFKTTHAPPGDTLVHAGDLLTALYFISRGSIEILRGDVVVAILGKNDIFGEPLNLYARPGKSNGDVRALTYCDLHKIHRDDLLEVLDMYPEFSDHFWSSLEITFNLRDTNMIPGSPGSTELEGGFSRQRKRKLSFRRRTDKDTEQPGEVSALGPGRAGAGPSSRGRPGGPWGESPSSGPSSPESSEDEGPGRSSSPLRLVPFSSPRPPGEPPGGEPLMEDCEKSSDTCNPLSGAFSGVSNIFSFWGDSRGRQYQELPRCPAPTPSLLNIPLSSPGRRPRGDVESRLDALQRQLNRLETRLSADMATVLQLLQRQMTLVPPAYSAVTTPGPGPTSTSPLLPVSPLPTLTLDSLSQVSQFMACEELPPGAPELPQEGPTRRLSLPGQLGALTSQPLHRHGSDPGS
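Further: peak tail current of the secondary pulse compared with the same well before compound.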

Going from Cn1c(CN2CCOCC2)nnc1SCC(=O)NC1CCCCC1 to CC1CCCCC1NC(=O)CSc1nc2ccccc2c(=O)n1Cc1ccco1 (centres unmarked), the “hERG current change (%, negative = inhibition) at 10uM” value falls from 17.7% to 13%.

Compared with COc1cccc(C2(C)NC(=O)N(CC(=O)c3cc(C)n(C4CC4)c3C)C2=O)c1 (centres unmarked), COCCN1C(=O)N(c2cccc(C)c2)C(=O)C1CC(=O)Nc1cc(OC)cc(OC)c1 (centres unmarked) is higher in “hERG current change (%, negative = inhibition) at 10uM” value: -35.8% for the first, 10.2% for the second.

Compared with O=C(NCc1ccc2c(c1)OCO2)c1ccc(Br)s1, CCN(CC)C(=O)CSc1nc2cc3c(cc2c(=O)n1Cc1ccc(OC)cc1)OCO3 is higher in “hERG current change (%, negative = inhibition) at 10uM” value: 6.32% for the first, 12.1% for the second.

Going from CCOC(=O)C1CCN(C(=O)Cn2nc(CC)n3cccc3c2=O)CC1 to CCOC(=O)C1CCN(C(=O)CN(c2cccc(C(F)(F)F)c2)S(C)(=O)=O)CC1, the “hERG current change (%, negative = inhibition) at 10uM” value falls from -0.254% to -25.9%.

First: Cc1cccc(NC(=O)N2C3CCCC2CC(NC(=O)C(C)(C)C)C3)c1 (centres unmarked)
Second: COC(=O)c1cccc(NC(=O)CC2C(=O)NCCN2C(=O)Nc2cc(C)cc(C)c2)c1 (centres unmarked)
The “hERG current change (%, negative = inhibition) at 10uM” value of the first is lower: 1.47% for the first, 11% for the second.

Compared with CCOC(=O)N1CCN(C(=O)c2ccc3c(c2)NC(=O)C(N2CCOCC2)S3)CC1 (centres unmarked), CCOC(=O)N1CCN(C(=O)CN(c2cccc(C(F)(F)F)c2)S(C)(=O)=O)CC1 is lower in “hERG current change (%, negative = inhibition) at 10uM” value: -4.6% for the first, -51.1% for the second.

Compared with CCOc1cccc2cc(C(=O)NCc3cccnc3)c(=O)oc12, COC(=O)C(Cc1c[nH]c2ccccc12)NC(=O)c1cncc(Br)c1 (centres unmarked) is higher in “hERG current change (%, negative = inhibition) at 10uM” value: -1.94% for the first, 1.85% for the second.

First: COc1cc2nc(SCC(=O)NCc3ccco3)n(Cc3ccc(Cl)cc3)c(=O)c2cc1OC
Second: CCN(CC)C(=O)CSc1nc2cc(OC)c(OC)cc2c(=O)n1Cc1ccc(Cl)cc1
The “hERG current change (%, negative = inhibition) at 10uM” value of the first is higher: -3.17% for the first, -77% for the second.

First: O=C(CSc1nc2ccccc2n1CC(=O)NCc1ccccc1)NCc1ccco1
Second: O=C(CSc1nc2ccccc2c2nc3ccccc3n12)NCc1ccco1
The “hERG current change (%, negative = inhibition) at 10uM” value of the first is lower: -20.2% for the first, -8.55% for the second.

Going from O=C(CSc1nc2ccccc2c(=O)n1Cc1ccco1)c1ccc(F)cc1 to O=c1c2ccccc2nc(SCc2ccccc2)n1Cc1ccco1, the “hERG current change (%, negative = inhibition) at 10uM” value falls from 9.22% to 1.3%.

Compared with CC(Sc1nc2ccccc2c(=O)n1Cc1ccco1)C(=O)c1ccccc1 (centres unmarked), CN(C)C(CNC(=O)CSc1nc2ccccc2c(=O)n1Cc1ccco1)c1ccccc1 (centres unmarked) is lower in “hERG current change (%, negative = inhibition) at 10uM” value: -53.9% for the first, -67.1% for the second.

First: Cc1nc2ccccc2n1CCc1nc2c3ccccc3nc(SCC(=O)NCc3ccco3)n2n1
Second: COCCn1c(-c2ccc(OC)cc2)cnc1SCC(=O)Nc1cccc2ccccc12
The “hERG current change (%, negative = inhibition) at 10uM” value of the first is lower: -60% for the first, -21.8% for the second.

Compared with COc1ccc(CCNc2ncnc3c2oc2ccccc23)cc1OC.Cl, COc1ccc(CNc2ncc(-c3ccc(F)cc3)n2C)cc1OC.O=C(O)C(=O)O is lower in “hERG current change (%, negative = inhibition) at 10uM” value: 0.357% for the first, -65.2% for the second.

Compared with CCCCn1nc(C(=O)N2CCc3ccccc32)c2ccccc2c1=O, COc1ccc(CNc2ncc(-c3ccccc3)n2C)c2ccccc12.O=C(O)C(=O)O is lower in “hERG current change (%, negative = inhibition) at 10uM” value: -28.4% for the first, -34.5% for the second.

Going from CN(Cc1nc(-c2cnccn2)no1)Cc1cccc2ccccc12 to CCOc1ccc(-c2cnc(NCc3cccc4ccccc34)n2CCOC)cc1.O=C(O)C(=O)O, the “hERG current change (%, negative = inhibition) at 10uM” value falls from -2.31% to -58.8%.

Compared with CCc1ccc(-c2ccc(SCc3ccccn3)nn2)cc1, COc1ccc(Nc2ccnc3ccccc23)cc1.Cl is lower in “hERG current change (%, negative = inhibition) at 10uM” value: 3.91% for the first, -33.8% for the second.

Going from O=C(Cn1cc(C(F)(F)F)ccc1=O)NCc1ccc(F)cc1 to CNC(=S)NNC(=O)c1cc(C(C)(C)C)nn1Cc1ccc(F)cc1, the “hERG current change (%, negative = inhibition) at 10uM” value falls from 15.6% to 14.6%.

Going from CS(=O)(=O)N(CC(=O)N1CCN(c2ccccc2)CC1)c1cccc(Br)c1 to CS(=O)(=O)N(CC(=O)N1CCN(Cc2ccccc2)CC1)c1cccc(Cl)c1, the “hERG current change (%, negative = inhibition) at 10uM” value falls from -19.2% to -63.8%.

First: O=C(CCN1C(=O)/C(=C/C=C/c2ccccc2)SC1=S)Nc1nc2ccccc2s1
Second: CC(NC(=O)COC(=O)c1cn(-c2ccccc2)nc1-c1cccs1)c1ccccc1 (centres unmarked)
The “hERG current change (%, negative = inhibition) at 10uM” value of the first is higher: 18.3% for the first, 0.115% for the second.

Going from NCC(c1ccccc1Cl)c1c[nH]c2ccccc12 (centres unmarked) to CC(NC(=O)OCc1ccccc1)c1ccccc1 (centres unmarked), the “hERG current change (%, negative = inhibition) at 10uM” value falls from 12.8% to -22.9%.

First: FC(F)(F)c1ccccc1Nc1nccs1
Second: N#Cc1cnn2c(-c3cccc(C(F)(F)F)c3)ccnc12
The “hERG current change (%, negative = inhibition) at 10uM” value of the first is higher: -16.1% for the first, -52.8% for the second.

Going from CCc1ccc(CC2(O)CC(C)N(C)CC2C)cc1 (centres unmarked) to CCC(=O)OC1(Cc2ccc(CC)cc2)CC(C)N(C)CC1C.Cl (centres unmarked), the “hERG current change (%, negative = inhibition) at 10uM” value falls from -29.7% to -59.4%.

First: CCC1(OC(=O)c2ccccc2)CC(C)N(C)CC1C.Cl (centres unmarked)
Second: CC(=O)Nc1nc(COc2ccccc2)cs1
The “hERG current change (%, negative = inhibition) at 10uM” value of the first is lower: -7.85% for the first, -4.04% for the second.

First: Cc1cc(C)cc(N2C(=O)CC(N3CCOCC3)C2=O)c1 (centres unmarked)
Second: COc1ccc(S(=O)(=O)Nc2cccc(F)c2C)cc1C(=O)N1CCOCC1
The “hERG current change (%, negative = inhibition) at 10uM” value of the first is higher: 14.9% for the first, 6.33% for the second.

First: O=C(CN1C(=O)COc2ccc(S(=O)(=O)N3CCCC3)cc21)N1CCCC1
Second: CS(=O)(=O)N(CC(=O)N1CCCCCC1)c1cccc([N+](=O)[O-])c1
The “hERG current change (%, negative = inhibition) at 10uM” value of the first is higher: 9.85% for the first, -32.7% for the second.

Compared with C/C=C/Cn1c(N2CCCCCC2)nc2c1c(=O)[nH]c(=O)n2C, CCOC(=O)N1CCN(S(=O)(=O)N2CCCC(C(=O)NCCCN3CCCCC3)C2)CC1 (centres unmarked) is higher in “hERG current change (%, negative = inhibition) at 10uM” value: -5.14% for the first, 10% for the second.

Going from N#Cc1cnn2c(-c3cccc([N+](=O)[O-])c3)ccnc12 to N#Cc1cnn2c(-c3ccccc3)ccnc12, the “hERG current change (%, negative = inhibition) at 10uM” value rises from -52.7% to 2.49%.

First: COc1ccc(-c2ccnc3c(C#N)cnn23)cc1
Second: NC(=O)c1cnn2c(-c3cccc(C(F)(F)F)c3)ccnc12
The “hERG current change (%, negative = inhibition) at 10uM” value of the first is higher: 6.06% for the first, -2.33% for the second.

Going from NC(=S)c1cnn2c(-c3cccc(C(F)(F)F)c3)ccnc12 to CCOC(=O)N1CCN(C(=O)CN(c2cccc(C(F)(F)F)c2)S(=O)(=O)c2ccccc2)CC1, the “hERG current change (%, negative = inhibition) at 10uM” value falls from 14.2% to -43.6%.

Compared with CC(=O)c1ccc(NS(=O)(=O)c2cccc(C)c2)cc1, COc1ccc(-c2nc(N)n(S(=O)(=O)c3ccc(C)cc3)n2)cc1 is higher in “hERG current change (%, negative = inhibition) at 10uM” value: -1.86% for the first, 39% for the second.

First: COc1ccccc1CNc1ncccn1.O=C(O)C(=O)O
Second: COc1ccccc1CNc1ncc(-c2ccc(F)cc2)n1C.O=C(O)C(=O)O
The “hERG current change (%, negative = inhibition) at 10uM” value of the first is higher: 23.6% for the first, -62% for the second.

Compared with Cn1c(-c2ccc(F)cc2)cnc1NCc1ccccc1F.O=C(O)C(=O)O, COc1ccc(CNc2ncc(-c3ccc(F)cc3)n2C)c2ccccc12.O=C(O)C(=O)O is lower in “hERG current change (%, negative = inhibition) at 10uM” value: -27.3% for the first, -35.1% for the second.

First: COCCCNC(=O)Cn1c(=O)n(Cc2ccccc2Cl)c(=O)c2cc(OC)c(OC)cc21
Second: Cc1ccc(N(CC(=O)N2CCN(Cc3ccccc3)CC2)S(C)(=O)=O)cc1C
The “hERG current change (%, negative = inhibition) at 10uM” value of the first is higher: 9.48% for the first, -7.28% for the second.

Compared with CC(C)Nc1ccc(Nc2ccccc2)cc1, CC(C)Nc1ccc(Nc2ccnc3cc4ccccc4cc23)cc1 is lower in “hERG current change (%, negative = inhibition) at 10uM” value: -0.32% for the first, -72.7% for the second.

Compared with CS(=O)(=O)N(CC(=O)N1CCN(Cc2ccccc2)CC1)c1cccc([N+](=O)[O-])c1, CS(=O)(=O)N(CC(=O)N1CCN(Cc2ccccc2)CC1)c1cccc(F)c1 is higher in “hERG current change (%, negative = inhibition) at 10uM” value: -75.5% for the first, -36.3% for the second.

Going from CS(=O)(=O)N(CC(=O)N1CCOCC1)c1cccc([N+](=O)[O-])c1 to Cc1ccc(CCNC(=O)C2CCN(S(=O)(=O)c3ccc4c(c3)NC(=O)CO4)CC2)cc1, the “hERG current change (%, negative = inhibition) at 10uM” value falls from 6.28% to -1.82%.

Compared with CC(C)CC(C(=O)NC1CCCC1)N(Cc1cccs1)C(=O)c1snc(C(N)=O)c1N (centres unmarked), CC(C)Cc1nnc(NC(=O)CCC(=O)N2CCN(c3ccccc3)CC2)s1 is higher in “hERG current change (%, negative = inhibition) at 10uM” value: -40.5% for the first, 13.2% for the second.

Compared with CS(=O)(=O)c1ccc2nnn(OCC(=O)Nc3ccc(Br)cc3Br)c2c1, COc1ccc(CC2(CO)CCN(Cc3cnc(-c4ccccc4C)nc3)CC2)cc1 is lower in “hERG current change (%, negative = inhibition) at 10uM” value: 7.34% for the first, -20.6% for the second.

First: Cc1ccc(/C=N/c2sc3c(c2C(N)=O)CCCC3)o1
Second: COc1ccc(CC2(CO)CCN(Cc3cccnc3)CC2)cc1
The “hERG current change (%, negative = inhibition) at 10uM” value of the first is higher: 23.3% for the first, -40.3% for the second.

Compared with COCCNC(=O)/C(C#N)=C/c1cccc(/C=C(\C#N)C(=O)NCCOC)c1, CCN(CC)CCNC(=O)c1cc([N+](=O)[O-])c(N(C)C)cc1OC.Cl is lower in “hERG current change (%, negative = inhibition) at 10uM” value: 0.707% for the first, -12% for the second.

First: COc1ccc(CC2(CO)CCN(Cc3cnn(-c4ccccc4OC)c3)CC2)cc1
Second: COc1ccc(CC2(CO)CCN(Cc3cnn(-c4ccccc4)c3)CC2)cc1
The “hERG current change (%, negative = inhibition) at 10uM” value of the first is higher: -64.8% for the first, -77.6% for the second.

Compared with COc1ccc(CC2(CO)CCN(Cc3cnn(-c4ccc(F)cc4)c3)CC2)cc1, COc1ccccc1-n1cc(CN2CCN(CC=C(C)C)C(CCO)C2)cn1 (centres unmarked) is higher in “hERG current change (%, negative = inhibition) at 10uM” value: -76.4% for the first, -13.7% for the second.

First: COc1ccccc1-n1cc(CN2CCN(C3CCCC3)C(CCO)C2)cn1 (centres unmarked)
Second: CCCSc1cc(Cl)nc(N)n1
The “hERG current change (%, negative = inhibition) at 10uM” value of the first is lower: -15.3% for the first, -9.06% for the second.
